About 2,000 (36%) of roughly 5,500 compounds were called active. Roughly 18% stayed inconclusive and do not appear here. No stated cut-off is given here; in the data, active means normalized growth mostly below about 0.91 (no sharp cut-off); inconclusive means no clear call, values can overlap the other calls; inactive means mostly above about 0.92. The list shows a part of the results.
Assay: chemical genetic growth profiling, strain panel (AID 1159580);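 further: tested at 20 µM; growth read once vehicle control cultures reached saturation at 30 °C; 1 = growth at the plate median or of vehicle wells; lower values mean less growth of the strain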
Settings: S. cerevisiae deletion strains, growth OD

Measured: normalized growth

CCOc1ccc2nc3cc(N)ccc3c(N)c2c1
inactive: locus YBR171W, strain sec66, hits give low values 1.07 | locus YDL005C, strain med2, hits give low values 0.981 | locus YDR001C, strain nth1, hits give low values 0.94 | locus YDR137W, strain rgp1, hits give low values 0.985 | locus YDR159W, strain sac3, hits give low values 1.06 | locus YDR334W, strain swr1, hits give low values 1.03 | locus YDR392W, strain spt3, hits give low values 0.803 | locus YEL061C, strain CIN8 (second series), hits give low values 0.997 | locus YER111C, strain swi4, hits give low values 0.987 | locus YGL167C, strain pmr1, hits give low values 1.03 | locus YGL240W, strain doc1, hits give low values 1.06 | locus YHR030C, strain SLT2, hits give low values 0.967 | locus YHR079C, strain IRE1, hits give low values 0.89 | locus YJL095W, strain BCK1, hits give low values 0.935 | locus YJL115W, strain asf1, hits give low values 0.987 | locus YJL154C, strain vps35, hits give low values 0.97 | locus YJR066W, strain TOR1, hits give low values 0.851 | locus YLR113W, strain HOG1, hits give low values 0.961 | locus YLR262C, strain YPT6 (second series), hits give low values 0.891 | locus YLR357W, strain rsc2, hits give low values 1.09 | locus YMR125W, strain sto1, hits give low values 0.892 | locus YNL183C, strain NPR1, hits give low values 0.875 | locus YNL322C, strain KRE1 (second series), hits give low values 1 | locus YNR049C, strain mso1, hits give low values 1 | locus YOR231W, strain MKK1, hits give low values 0.901 | locus YPL256C, strain CLN2, hits give low values 1.03
active: locus YAL021C, strain ccr4, hits give low values 0.749 | locus YAL026C, strain drs2, hits give low values 0.607 | locus YAL030W, strain snc1, hits give low values 0.63 | locus YBL061C, strain skt5, hits give low values 0.745 | locus YBR009C, strain hhf1, hits give low values 0.353 | locus YBR023C, strain chs3, hits give low values 0.721 | locus YBR231C, strain swc5, hits give low values 0.702 | locus YBR279W, strain paf1, hits give low values 0.51 | locus YCL011C, strain gbp2, hits give low values 0.447 | locus YCL016C, strain dcc1, hits give low values 0.462 | locus YCL061C, strain MRC1, hits give low values 0.846 | locus YCL069W, strain vba3, hits give low values 0.834 | locus YCR088W, strain abp1, hits give low values 0.695 | locus YDL040C, strain nat1, hits give low values 0.779 | locus YDR069C, strain doa4, hits give low values 0.696 | locus YDR195W, strain ref2 0.823 | locus YDR297W, strain sur2, hits give low values 0.705 | locus YDR335W, strain msn5, hits give low values 0.907 | locus YEL003W, strain gim4, hits give low values 0.534 | locus YEL037C, strain rad23, hits give low values 0.785 | locus YER015W, strain faa2, hits give low values 0.641 | locus YER016W, strain bim1, hits give low values 0.679 | locus YER155C, strain BEM2 (second series), hits give low values 0.856 | locus YFR010W, strain ubp6, hits give low values 0.683 | locus YGL173C, strain kem1, hits give low values 0.677 | locus YGL227W, strain vid30, hits give low values 0.754 | locus YGL253W, strain hxk2, hits give low values 0.761 | locus YHR013C, strain ard1, hits give low values 0.747 | locus YHR027C, strain rpn1, hits give low values 0.618 | locus YHR142W, strain chs7, hits give low values 0.801 | locus YJL092W, strain hpr5, hits give low values 0.803 | locus YJL095W, strain BCK1 (second series), hits give low values 0.785 | locus YJL129C, strain trk1, hits give low values 0.648 | locus YJL164C, strain tpk1, hits give low values 0.379 | locus YJL166W, strain qcr8, hits give low values 0.583 | locus YJL187C, strain SWE1, hits give low values 0.846 | locus YKL160W, strain elf1, hits give low values 0.733 | locus YKR026C, strain gcn3, hits give low values 0.864 | locus YKR091W, strain srl3, hits give low values 0.875 | locus YLL001W, strain dnm1, hits give low values 0.662 | locus YLL026W, hits give low values 0.508 | locus YLL041C, strain sdh2, hits give low values 0.863 | locus YLR027C, strain aat2, hits give low values 0.481 | locus YLR221C, strain rsa3, hits give low values 0.541 | locus YLR258W, strain gsy2, hits give low values 0.529 | locus YLR320W, strain mms22, hits give low values 0.742 | locus YLR342W, strain FKS1, hits give low values 0.866 | locus YLR370C, strain arc18, hits give low values 0.704 | locus YLR384C, strain iki3, hits give low values 0.85 | locus YML120C, strain ndi1, hits give low values 0.252 | locus YMR058W, strain fet3, hits give low values 0.587 | locus YMR129W, hits give low values 0.659 | locus YMR205C, strain PFK2, hits give low values 0.751 | locus YMR231W, strain pep5, hits give low values 0.883 | locus YNL071W, strain lat1, hits give low values 0.909 | locus YNL209W, strain ssb2, hits give low values 0.53 | locus YNL248C, strain rpa49, hits give low values 0.827 | locus YOR001W, strain rrp6, hits give low values 0.365 | locus YOR070C, strain gyp1, hits give low values 0.607 | locus YOR080W, strain dia2, hits give low values 0.876 | locus YOR083W, strain WHI5, hits give low values 0.58 | locus YOR106W, strain vam3, hits give low values 0.489 | locus YOR265W, strain rbl2, hits give low values 0.61 | locus YOR270C, strain vph1, hits give low values 0.707 | locus YOR290C, strain snf2, hits give low values 0.441 | locus YPL051W, strain arl3, hits give low values 0.653 | locus YPL078C, strain atp4, hits give low values 0.813 | locus YPL106C, strain sse1, hits give low values 0.719 | locus YPL240C, strain hsp82, hits give low values 0.623

From PubChem BioAssay AID1159580 (chemical genetic matrix, 2015)
